PubChem BioAssay (NCATS)
Results filed as inconclusive are left out. Calls of active or inactive are those of the source. Calls follow the shape of the dose curve; as a rule, active = well fitted inhibition curve with a large enough effect; inconclusive = small, poorly fitted or top-dose-only effect; inactive = flat fitted curve, though single readings scatter.

Each compound was assayed against Glutathione peroxidase 1 (Homo sapiens) (UniProt P07203) (assay: Primary qHTS Assay for Inhibitors of Recombinant Selenoprotein Glutathione Peroxidase 1 (GPX1) (AID 1845191; also: nearly all actives have a fitted effect of over 65% in size)). Details: recombinant GPX1, GR-coupled NADPH fluorescence, 15 min; series mostly up to 48.8 µM; activity, negative = inhibition: at the top concentration.
Glutathione peroxidase 1 (Homo sapiens), sequence (P07203 whole entry, looked up): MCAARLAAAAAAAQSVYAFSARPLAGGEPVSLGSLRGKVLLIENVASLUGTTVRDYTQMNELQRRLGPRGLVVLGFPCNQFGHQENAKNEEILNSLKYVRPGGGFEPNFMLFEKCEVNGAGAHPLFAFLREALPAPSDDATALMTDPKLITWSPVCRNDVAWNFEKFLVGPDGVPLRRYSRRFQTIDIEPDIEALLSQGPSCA
Procedure, shortened: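 Recombinant GPX1 (10 nM final) was preincubated with compound for 30 min at room temperature, then reacted with 1 mM GSH, 0.5 mM CHP, 0.5 mM NADPH and 100 nM glutathione reductase; NADPH fluorescence (340/450 nm) was read at 0 and 15 min.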
% is scaled to controls: 0 for no effect and ±100 for the full control effect.

Row | SMILES | Potency | activity, negative = inhibition | outcome
1 | C[C@@H](O)[C@H]1C(=O)N2C(C(=O)O)=C(S[C@@H]3CN[C@H](CNS(N)(=O)=O)C3)[C@H](C)[C@H]12 | inactive |  | 
2 | CCCCC(CC)COC(=O)/C=C/c1ccc(OC)cc1 (stereo not drawn) |  | -6.86% (inactive) | 
3 | O=C(Oc1cccc2cccnc12)c1ccccc1 |  |  | inactive
4 | OCCOCCN1CCN(C2=Nc3ccccc3Sc3ccccc32)CC1 |  |  | inactive
5 | COc1ccc(C(=O)c2ccccc2O)c(O)c1 |  | -20.7% (inactive) | 
6 | COc1ccc(C(Cl)=C(c2ccc(OC)cc2)c2ccc(OC)cc2)cc1 |  | 4.04% (inactive) | 
7 | CO[C@H]1C=CO[C@@]2(C)Oc3c(C)c(O)c4c(O)c(c(/C=N/N5CCN(C)CC5)c(O)c4c3C2=O)NC(=O)/C(C)=C\C=C[C@H](C)[C@H](O)[C@@H](C)[C@@H](O)[C@@H](C)[C@H](OC(C)=O)[C@@H]1C |  | -12.3% (inactive) | 
8 | CCCN(CCC)S(=O)(=O)c1ccc(C(=O)O)cc1 |  |  | inactive
9 | O=C(Nc1ccc([N+](=O)[O-])cc1)Nc1ccc([N+](=O)[O-])cc1 |  |  | inactive
10 | C[N+]1(C)CCC(=C(c2ccccc2)c2ccccc2)CC1 |  | -11.3% (inactive) | 
11 | Cc1cc(NS(=O)(=O)c2ccc(N)cc2)nc(C)n1 |  |  | inactive
12 | O=C(O)P(=O)(O)O |  |  | inactive
13 | O=C(Nc1cccc(C2=NCCN2)c1)Nc1cccc(C2=NCCN2)c1 |  | -4.21% [at 27.7 µM] (inactive) | 
14 | CC1CCc2c(N3CCC(O)CC3)c(F)cc3c(=O)c(C(=O)O)cn1c23 (stereo not drawn) |  | -30.3% (inactive) | 
15 | NC1CCN(c2nc3c(cc2F)c(=O)c(C(=O)O)cn3-c2ccc(F)cc2F)C1 (stereo not drawn) |  |  | inactive
16 | NC(=O)C1(N2CCCCC2)CCN(CCCC(=O)c2ccc(F)cc2)CC1 |  | 4.13% (inactive) | 
17 | CN(C)CCN1C(=O)c2ccccc2N(C)c2ccccc21 |  | -2.51% (inactive) | 
18 | COc1ccc(-c2cc(C(F)F)nn2-c2ccc(S(N)(=O)=O)cc2)cc1F |  | -31.6% (inactive) | 
19 | CCc1ccc(C(=O)C(C)CN2CCCCC2)cc1 (stereo not drawn) |  | -11.6% (inactive) | 

Row | SMILES | Potency | activity, negative = inhibition | outcome
20 | CCCCCN=C(N)N/N=C/c1c[nH]c2ccc(OC)cc12 |  | 4.03% (inactive) | 
21 | COc1cc(C(=O)NCc2ccc(OCCN(C)C)cc2)cc(OC)c1OC |  | 3.66% (inactive) | 
22 | CC(C)(C)NCC(O)COc1cccc2c1C[C@H](O)[C@H](O)C2 (stereo partly drawn) |  | 1.24% (inactive) | 
23 | O=C(O)CCC(=O)Nc1ccc(S(=O)(=O)Nc2nccs2)cc1 |  |  | inactive
24 | CC(=O)Nc1ccc(S(=O)(=O)Nc2ccc([N+](=O)[O-])cc2)cc1 |  |  | inactive
25 | CCCCN1C[C@H](O)[C@@H](O)[C@H](O)[C@H]1CO |  | -2.5% (inactive) | 
26 | O=C(NC1CCN(CCc2c[nH]c3ccccc23)CC1)c1ccccc1 |  | -18.6% (inactive) | 
27 | CC(C)Cc1ccc(CC(=O)O)cc1 |  |  | inactive
28 | CC(=O)O[C@]1(C(C)=O)CC[C@H]2[C@@H]3C=C(C)C4=CC(=O)CC[C@]4(C)[C@H]3CC[C@@]21C | inactive |  | 
29 | c1ccc(CC2=NCCN2)cc1 |  | -22.1% (inactive) | 
30 | CCOC(=O)c1ccc(N)cc1 |  | 1.14% (inactive) | 
31 | COc1cc(N)c(Cl)cc1C(=O)NC1CCN(Cc2ccccc2)CC1 |  |  | inactive
32 | N#C/C(=C1\SCC(c2ccccc2Cl)S1)n1ccnc1 (stereo not drawn) |  |  | inactive
33 | O=C(O)CCNC(=O)c1ccccc1 |  |  | inactive
34 | C/C=C/c1ccc(O)c(OC)c1 |  | -1.01% (inactive) | 
35 | O=C1c2cccc3c2[C@H](CCC3)CN1[C@@H]1CN2CCC1CC2 |  | -12.3% (inactive) | 
36 | COC(=O)C(c1ccccc1Cl)N1CCc2sccc2C1 (stereo not drawn) |  | -12.1% (inactive) | 
37 | CC[C@H](c1ccc(O)cc1)[C@@H](CC)c1ccc(O)cc1 |  | -27.8% (inactive) | 
38 | Cc1c[nH]c2ccccc12 |  | -3.13% (inactive) | 
